Laboratory results published in PubChem BioAssay (NCI).
The panel holds about 83,000 compounds, 20% with a hit somewhere; the sample as a whole holds those more often.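 Compound tested at a single concentration for 48 hours in 96-well plates; a percent growth value below 10 was scored as active.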 The source made the active and inactive calls.

Experiments:
Experiment in all cases: NCI-60 one-dose screen, 48 h (100 = growth as untreated, 0 = no growth, -100 = all killed)
Conditions in all cases: 10 µM unless noted
NCI-H23 lung = test system: NCI-H23 lung
NCI-H226 lung = test system: NCI-H226 lung
NCI-H322M lung = test system: NCI-H322M lung
HOP-62 NSCLC = test system: HOP-62 NSCLC
NCI-H460 lung = test system: NCI-H460 lung
HOP-92 NSCLC = test system: HOP-92 NSCLC
A549/ATCC NSCLC = test system: A549/ATCC NSCLC
786-0 renal = test system: 786-0 renal
COLO 205 colon = test system: COLO 205 colon
DU-145 prostate = test system: DU-145 prostate
K-562 leukemia = test system: K-562 leukemia
MALME-3M melanoma = test system: MALME-3M melanoma
MDA-MB-231 breast = test system: MDA-MB-231 breast
RXF 393 renal = test system: RXF 393 renal
SF-268 CNS = test system: SF-268 CNS
SF-295 CNS = test system: SF-295 CNS
SF-539 CNS = test system: SF-539 CNS
UACC-257 melanoma = test system: UACC-257 melanoma
M14 melanoma = test system: M14 melanoma
NCI-H522 lung = test system: NCI-H522 lung

Measured: growth

COc1cc2c(c(OC)c1OC)C(=O)CC(c1cccc(NC(=O)c3cc([N+](=O)[O-])ccc3Cl)c1)O2 (stereo unspecified)
inactive: NCI-H23 lung 20.1% | NCI-H226 lung 25.3% | NCI-H322M lung 55.7% | HOP-62 NSCLC 43% | NCI-H460 lung 30.8% | HOP-92 NSCLC 36.3% | A549/ATCC NSCLC 35.6% | 786-0 renal 25.1% | COLO 205 colon 37.1% | K-562 leukemia 19.5% | MALME-3M melanoma 51.9% | SF-268 CNS 42.2% | SF-295 CNS 49.8% | SF-539 CNS 22.2% | UACC-257 melanoma 39.9%
active: DU-145 prostate 5.58% | MDA-MB-231 breast 6.08% | RXF 393 renal -6.08% | M14 melanoma 0.0604%

COc1cccc(/C=C/C(=O)c2ccc(OC)c(S(N)(=O)=O)c2)c1
inactive: NCI-H23 lung 15.1% | NCI-H226 lung 53.9% | NCI-H322M lung 22.2% | HOP-62 NSCLC 21.4% | NCI-H460 lung 16.2% | HOP-92 NSCLC 55.9% | A549/ATCC NSCLC 10.3% | 786-0 renal 14.6% | DU-145 prostate 31.8% | MALME-3M melanoma 71.2% | MDA-MB-231 breast 49.4% | RXF 393 renal 41.7% | SF-268 CNS 39.5% | SF-295 CNS 34.6% | UACC-257 melanoma 65.8% | M14 melanoma 41.2%
active: NCI-H522 lung -65.1% | COLO 205 colon -18.4% | SF-539 CNS -11.6%

O=C(O)c1cccc(-c2ccc(/C=N/NC(=O)c3[nH]c4ccc(Br)cc4c3-c3ccccc3)o2)c1
inactive: NCI-H23 lung 86.5% | NCI-H226 lung 87.9% | NCI-H322M lung 78.9% | HOP-62 NSCLC 68.9% | NCI-H460 lung 95.3% | HOP-92 NSCLC 69.1% | A549/ATCC NSCLC 100% | 786-0 renal 84.6% | COLO 205 colon 114% | DU-145 prostate 98.7% | K-562 leukemia 65.8% | MALME-3M melanoma 55.2% | RXF 393 renal 24.7% | SF-268 CNS 47.6% | SF-295 CNS 72.3% | SF-539 CNS 11.8% | UACC-257 melanoma 93.8% | M14 melanoma 65.9%

CC(C)c1sc(NC(=O)c2cc(NC(=O)c3cc(NC(=O)c4nccn4C)cn3C)cn2C)nc1C(=O)NCCCN(C)C
active: HOP-92 NSCLC -0.363%
inactive: NCI-H23 lung 75.3% | NCI-H226 lung 71.2% | NCI-H322M lung 95.6% | HOP-62 NSCLC 80.1% | NCI-H460 lung 118% | A549/ATCC NSCLC 106% | 786-0 renal 104% | COLO 205 colon 69.1% | DU-145 prostate 91.7% | K-562 leukemia 30.8% | MALME-3M melanoma 65% | MDA-MB-231 breast 85.5% | RXF 393 renal 76.6% | SF-268 CNS 57.9% | SF-295 CNS 100% | SF-539 CNS 76.9% | UACC-257 melanoma 82.3% | M14 melanoma 94.3%

O=c1[nH]c2ccc(Cl)cc2cc1CSc1nccc(-c2ccc(Cl)cc2)n1
inactive: NCI-H23 lung 53.9% | NCI-H322M lung 56.8% | NCI-H460 lung 36.6% | NCI-H522 lung 33.6% | A549/ATCC NSCLC 50.1% | 786-0 renal 49.8% | COLO 205 colon 71.7% | DU-145 prostate 78.9% | K-562 leukemia 64.7% | MALME-3M melanoma 51% | MDA-MB-231 breast 45.7% | RXF 393 renal 35.3% | SF-268 CNS 54.3% | SF-295 CNS 16.8% | UACC-257 melanoma 60.9% | M14 melanoma 71.1%
active: NCI-H226 lung 8.77% | HOP-62 NSCLC 7.77% | SF-539 CNS 3.24%

CN(C)c1nc(NCCNS(=O)(=O)c2ccc(C(=O)/C=C/c3ccc(C(F)(F)F)cc3)cc2)nc(Nc2ccc(F)cc2)n1
active: NCI-H23 lung -5.94% | NCI-H226 lung -48.9% | NCI-H460 lung -19.6% | NCI-H522 lung -79.7% | 786-0 renal -75.7% | COLO 205 colon -47.5% | DU-145 prostate 6.99% | K-562 leukemia -1.07% | MALME-3M melanoma -2.41% | MDA-MB-231 breast -74.2% | RXF 393 renal -81.4% | SF-295 CNS -14.6% | SF-539 CNS -97.5% | M14 melanoma -48.3%
inactive: NCI-H322M lung 27.7% | HOP-62 NSCLC 68.7% | A549/ATCC NSCLC 10.1% | SF-268 CNS 21.6% | UACC-257 melanoma 23.7%

NS(=O)(=O)c1ccc(CCNC(=O)CSc2ccc(-c3ccc(Br)cc3)nn2)cc1
inactive: NCI-H23 lung 47.2% | NCI-H226 lung 70.3% | NCI-H322M lung 81.2% | HOP-62 NSCLC 75.9% | NCI-H460 lung 51.4% | NCI-H522 lung 52.9% | A549/ATCC NSCLC 62% | 786-0 renal 75.3% | COLO 205 colon 83.6% | DU-145 prostate 71.1% | K-562 leukemia 36% | MALME-3M melanoma 75.9% | MDA-MB-231 breast 85.2% | RXF 393 renal 87.7% | SF-268 CNS 72.5% | SF-295 CNS 59.9% | SF-539 CNS 79.2% | UACC-257 melanoma 38.5% | M14 melanoma 77%

CCCSc1nc(Nc2ccc(S(N)(=O)=O)cc2)c(C#N)c(-c2cc(OC)c(OC)c(OC)c2)n1
inactive: NCI-H23 lung 43.4% | NCI-H226 lung 32.7% | NCI-H322M lung 51.7% | HOP-62 NSCLC 32.5% | NCI-H460 lung 16.5% | NCI-H522 lung 18.2% | A549/ATCC NSCLC 17.9% | 786-0 renal 41.5% | DU-145 prostate 26.2% | MDA-MB-231 breast 43.9% | SF-268 CNS 45.2% | SF-295 CNS 14.1% | SF-539 CNS 37% | UACC-257 melanoma 42% | M14 melanoma 18.3%
active: COLO 205 colon 8.62% | K-562 leukemia 2.89% | MALME-3M melanoma -2.83% | RXF 393 renal -2.49%

CCCS(=O)(=O)N1CCCC(C(=O)Nc2nc3ccc(NC(=O)c4ccc(F)c(OC)c4F)cc3s2)C1 (stereo unspecified)
active: RXF 393 renal 8.45%
inactive: NCI-H23 lung 33.9% | NCI-H226 lung 27.9% | NCI-H322M lung 75.6% | HOP-62 NSCLC 68.4% | NCI-H460 lung 55.9% | NCI-H522 lung 39.9% | A549/ATCC NSCLC 57% | 786-0 renal 37.6% | COLO 205 colon 31.6% | DU-145 prostate 72.7% | K-562 leukemia 27.6% | MALME-3M melanoma 52.7% | MDA-MB-231 breast 62.9% | SF-268 CNS 56.9% | SF-295 CNS 23% | SF-539 CNS 47.2% | UACC-257 melanoma 25.2% | M14 melanoma 56.7%

COc1cc(/C=C2\C(=N)N=C(SCc3nc4ccccc4[nH]3)NC2=O)ccc1O
inactive: NCI-H23 lung 96.8% | NCI-H226 lung 92.8% | NCI-H322M lung 103% | HOP-62 NSCLC 101% | NCI-H460 lung 102% | NCI-H522 lung 99.2% | A549/ATCC NSCLC 110% | 786-0 renal 109% | COLO 205 colon 110% | DU-145 prostate 108% | K-562 leukemia 103% | MALME-3M melanoma 91.1% | MDA-MB-231 breast 86.4% | RXF 393 renal 113% | SF-268 CNS 111% | SF-295 CNS 101% | SF-539 CNS 99.2% | UACC-257 melanoma 105% | M14 melanoma 95.4%

CC(=O)OC[C@@]1(C)C2CC[C@]3(C)C(CC=C4C5CC(C)(C)CC[C@]5(C(=O)Nc5ccc(F)cc5)CC[C@]43C)[C@@]2(C)C[C@@H](OC(C)=O)[C@@H]1OC(C)=O (stereo partly specified)
inactive: NCI-H23 lung 45.6% | NCI-H226 lung 47.7% | NCI-H322M lung 60.3% | HOP-62 NSCLC 41.3% | NCI-H460 lung 11.5% | NCI-H522 lung 49.5% | A549/ATCC NSCLC 40.6% | 786-0 renal 59% | COLO 205 colon 43.1% | DU-145 prostate 47.4% | K-562 leukemia 22.4% | MALME-3M melanoma 58.2% | MDA-MB-231 breast 65.5% | RXF 393 renal 87.4% | SF-268 CNS 57.4% | SF-295 CNS 23.4% | SF-539 CNS 40.2% | UACC-257 melanoma 26.8% | M14 melanoma 48.1%

CCCCSc1nc(NCCc2c[nH]c3ccccc23)c(C#N)c(-c2ccc(OC)cc2)n1
active: RXF 393 renal -2.63%
inactive: NCI-H23 lung 48.3% | NCI-H226 lung 60.9% | NCI-H322M lung 87.4% | HOP-62 NSCLC 57% | NCI-H460 lung 33.4% | NCI-H522 lung 57.7% | A549/ATCC NSCLC 61.3% | 786-0 renal 54.8% | COLO 205 colon 74.6% | DU-145 prostate 68.4% | K-562 leukemia 22.4% | MALME-3M melanoma 93.4% | MDA-MB-231 breast 36.9% | SF-268 CNS 56% | SF-295 CNS 43.4% | SF-539 CNS 54.4% | UACC-257 melanoma 94.8%

Brc1ccc(-c2n(Cc3ccc4ccccc4c3)c(-c3ccccc3)c(-c3ccccc3)[n+]2Cc2ccc3ccccc3c2)cc1
active: NCI-H23 lung -89.3% | NCI-H226 lung -51.6% | NCI-H322M lung -99.1% | HOP-62 NSCLC -83.4% | NCI-H460 lung -81.3% | NCI-H522 lung -90.9% | A549/ATCC NSCLC -88.8% | 786-0 renal -79.3% | COLO 205 colon -78.2% | DU-145 prostate -100% | K-562 leukemia 4.96% | MALME-3M melanoma -91% | MDA-MB-231 breast -89.5% | RXF 393 renal -69.6% | SF-268 CNS -72.1% | SF-295 CNS -86.3% | SF-539 CNS -100% | UACC-257 melanoma -89.6%

CC(=O)c1cc(C(=O)c2ccccc2)n2c1ccc1ccccc12
inactive: NCI-H23 lung 105% | NCI-H226 lung 94% | NCI-H322M lung 94.3% | HOP-62 NSCLC 87.5% | NCI-H460 lung 111% | NCI-H522 lung 97.4% | A549/ATCC NSCLC 108% | 786-0 renal 98.7% | COLO 205 colon 110% | DU-145 prostate 128% | K-562 leukemia 94.4% | MALME-3M melanoma 131% | MDA-MB-231 breast 78.4% | RXF 393 renal 93.1% | SF-268 CNS 110% | SF-295 CNS 106% | SF-539 CNS 82.5% | UACC-257 melanoma 118%

O=C(/C=C/Nc1ccc(Cl)cc1)c1ccc2c(c1)Nc1ccccc1S2
inactive: NCI-H23 lung 33.1% | NCI-H322M lung 59.5% | NCI-H460 lung 13.3% | NCI-H522 lung 34.9% | A549/ATCC NSCLC 43.1% | COLO 205 colon 62.5% | DU-145 prostate 33.5% | K-562 leukemia 49.2% | MALME-3M melanoma 50.7% | MDA-MB-231 breast 26.8% | RXF 393 renal 14.5% | SF-268 CNS 42.3% | SF-295 CNS 23.4% | UACC-257 melanoma 74.5% | M14 melanoma 49.5%
active: NCI-H226 lung 8.89% | HOP-62 NSCLC -27.5% | 786-0 renal -6.27% | SF-539 CNS 8%
